The values that follow come from PubChem BioAssay AID485317 (Broad Institute, 2010).

Molecules are shown by their SMILES. Hit rate of the full screen: of about 290,000 compounds, about 11,000 (3.8%) were called active. The sample holds actives, similar compounds and a random draw of the others, so the mix is not that of the screen. Values without a mark were called inactive.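 The calls were made as follows: active = mean replicate inhibition above about 79%, with every replicate also reaching it (limit read from the data); inconclusive = only one of the two criteria met; inactive = mean below limit and not every replicate reaching it.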

As a reminder, the inhibition is the change of the read-out against control, counted positive when it falls.

This assay deals with FAD-linked sulfhydryl oxidase ALR (Homo sapiens) (UniProt P55789). The assay can be described thus: ALR-catalysed DTT oxidation blockers – biochemical, H2O2 detection, HRP-luminol luminescence, single point, primary screen (AID 485317). The conditions noted are these: purified ALR, stronger effect = higher value, concentration not given here.
Sequence of FAD-linked sulfhydryl oxidase ALR (Homo sapiens) (P55789 whole entry, looked up): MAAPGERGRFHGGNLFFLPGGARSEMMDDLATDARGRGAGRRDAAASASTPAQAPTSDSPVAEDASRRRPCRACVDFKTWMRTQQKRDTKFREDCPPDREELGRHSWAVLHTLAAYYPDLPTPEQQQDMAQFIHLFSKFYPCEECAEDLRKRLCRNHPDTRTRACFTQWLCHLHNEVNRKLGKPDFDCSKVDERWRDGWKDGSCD
As to `COc1cc(/C=N/NC(=O)c2ccoc2C)ccc1OCCN1CCCCC1`, the inhibition is -5.33%. The value for `Cc1ccsc1C(=O)NNC(=O)COc1ccc(Br)cc1` was -3.21%; that for `NC1=NC(c2ccc([N+](=O)[O-])cc2)N(c2ccc(F)cc2)C(N)=N1` (configuration not stated) was -1.48%; that for `CC(C(=O)Nc1ccc(S(=O)(=O)N2CCCC2)cc1)N(C)Cc1ccc(F)cc1` (configuration not stated) was -1.06%. Then `CC(=O)NNc1cc(=O)c2c(=O)n(C)c(=O)n(C)c2[nH]1`, with 90.2% (active); and `CC(NC(=O)COC(=O)CCC(=O)c1ccc(Cl)cc1)c1ccccc1` (configuration not stated), with -2.75%. Regarding `COc1ccc(NCCc2ccccn2)cc1`, the inhibition is 99.8% (active). Then `COc1ccccc1N=Cc1c(O)c2ccccc2oc1=O`, with 0.366%; and `O=C(CSc1nc2ccccc2s1)Nc1ccc(C(=O)O)cc1`, with -1.73%.

For the compound `COc1cccc(NC(=O)NCc2ccc(F)cc2)c1`, the inhibition was -2.14%. Then `Cc1ccsc1C(=O)N[C@@H](C)c1nnc2ccccn12`, with -3.18%; and `CC(=O)Oc1cccc(N2C(=O)CC(Nc3ccc(N4CCOCC4)cc3)C2=O)c1` (configuration not stated), with 97.2% (active). Then `CCC(CC)c1nnc(NC(=O)C2=COCCO2)s1`, with 2.79%; and `CN(C)CCN(C(=O)CN1C(=O)c2ccccc2C1=O)c1nc2cc3c(cc2s1)OCCO3`, with -1.15%; and `CN=C(Nc1cccc(S(=O)(=O)N2CCOCC2)c1)c1ccccc1`, with -1.77%. On to `Cc1ccc(S(=O)(=O)Nc2nc(C)cc(N/N=C/c3ccc(O)cc3)n2)cc1`, for which the inhibition was 98.5% (active). The value for `O=C(Nc1ccccc1)Nc1ccccc1C(=O)NCc1ccco1` was -2.76%; that for `CC(Sc1ncnc2c1cnn2-c1ccccc1)C(=O)Nc1ccc(N2CCOCC2)cc1` (configuration not stated) was -5.27%; that for `COc1cc(OC)cc(-c2c(C#Cc3ccsc3)c3cc(-c4ccc(OC)cc4F)ccc3n2C)c1` was -17.2%. Take `COc1ccc2[nH]c(C(=O)N/N=C/c3cc(OC)c(OC)c(OC)c3)cc2c1`: the inhibition was 90.9% (active). On to `O=C(COC(=O)c1ccc2c(c1)OCCO2)NCc1ccccc1Cl`, for which the inhibition was 1.29%. The value for `COc1ccc(-c2cn[nH]c2-c2ccc(OC)cc2)cc1` was 0.7%; that for `C=CCn1c(SCC(=O)Nc2ccc(NC(C)=O)cc2)nc2sc(C)c(C)c2c1=O` was -2.72%. The value for `COc1ccc(N2CCC(N3CCN(C)C(CCO)C3)CC2)cc1` (configuration not stated) was 86.4% (active); that for `Cc1cc(C(=O)OCC(=O)Nc2nccs2)c2ccccc2n1` was -1.42%. The value for `CCOc1ccc(Br)cc1S(=O)(=O)Nc1ccc(S(=O)(=O)Nc2cc(C)on2)cc1` was 13.7%; that for `COC(=O)c1ccc(CNC(=O)c2ccc(S(=O)(=O)N3CCCCCC3)cc2)cc1` was -5.09%. As to `O=C(CNS(=O)(=O)c1ccc2c(c1)OCCCO2)N1CCN(c2ccc(F)cc2)CC1`, the inhibition was 3.71%. Regarding `CC(=O)Nc1ccc(S(=O)(=O)Nc2nc(-c3ccc(C(C)(C)C)cc3)cs2)cc1`, the inhibition was 14.9%.

For the compound `CN(C(=O)CSc1nc(C2CC2)nc2ccccc12)c1nc(-c2ccccc2)cs1`, the inhibition was 98.6% (active). Then `Cc1ccc(C(=O)CNc2ccc(F)cc2)cc1`, with -18.2%.

Consider `O=C(C1CCN(Cc2ccc(Cl)cc2)CC1)N1CCN(Cc2ccc3c(c2)OCO3)CC1`, for which the inhibition is -2.64%.

Take `Cc1c(C(=O)Nc2cccc(S(=O)(=O)N3CCOCC3)c2)oc2ccccc12`: the inhibition was -6.82%. Then `COc1ccc(Br)cc1/C=N/Nc1ccc(Cl)c(C(=O)O)c1`, with 96.9% (active); and `COc1ccc(CCNC(=O)COC(=O)C2CC2C)cc1` (configuration not stated), with 5.1%; and `COc1ccc(C(=O)NCC(=O)N/N=C/c2ccc([N+](=O)[O-])o2)cc1OC`, with -60.3%. Then `CCc1ccccc1OCC(=O)Nc1ccc(C)c(S(=O)(=O)N2CCCCCC2)c1`, with -0.917%; and `C[C@H]1COC(=O)[C@H](CC(=O)OC(C)(C)C)C/C=C\C[C@@H](CC(=O)N[C@H](CO)Cc2ccccc2)C(=O)N1`, with 1.44%. The value for `CCOC(=O)c1c(NC(=O)CSc2nnc(C)c(=O)[nH]2)sc2c1CCC2` was 90% (active); that for `COc1ccc(S(=O)(=O)N(C)C[C@H]2Oc3c(NC(=O)Nc4ccc5c(c4)OCO5)cccc3C(=O)N([C@H](C)CO)C[C@@H]2C)cc1` was -7.29%; that for `CCn1c(SCC(=O)N/N=C/c2ccncc2)nc2ccccc21` was -3.78%. `CC/C(O)=N\S(=O)(=O)c1ccc(N=NN(C)C)cc1`: the inhibition is -19.2%.

For the compound `O=C(Cc1ccccc1)Nc1ccc(NC(=O)c2cccnc2)cc1`, the inhibition was -3.14%. Then `CCOc1ccccc1Nc1nnc(SCC(=O)NCC2CCCO2)s1` (configuration not stated), with 1.03%; and `Clc1ccccc1CSc1nnc(-c2ccco2)c(-c2ccco2)n1`, with 100% (active). With `Cc1cccc(-c2oc3ccc(-c4ccc5c(c4)OCO5)cc3c2C#Cc2cncn2C)c1`, the inhibition is -9.37%. Then `CCCn1nc(C(=O)NNC(=O)CCOc2ccccc2OCC)c2ccccc2c1=O`, with 16.7%. The value for `COc1cccc(OC)c1C(=O)Nc1ccc(N2CCCCC2)cc1` was 86% (active); that for `O=C(Nc1ccc(N2CCCCC2)cc1)c1cc(S(=O)(=O)N2CCOCC2)ccc1F` was 40.2%; that for `COc1ccc(C(=O)COC(=O)C(O)c2ccccc2)c(OC)c1` (configuration not stated) was -0.55%. Regarding `CC(C)(C)OC(=O)N[C@H](C(=O)OC(C)(C)C)c1ccc(Br)cc1`, the inhibition was -0.888%.

As to `CC(C)CN(C(=O)c1ccc2c(c1)OCO2)C1CCS(=O)(=O)C1` (configuration not stated), the inhibition was 3.07%. As for `O=c1[nH]c(-c2ccccc2)c(-c2ccccc2)[nH]1`, the inhibition is 98.6% (active).

Turning to `Cc1ccc(NC(=O)C(c2ccccc2)N2CCN(C(=O)c3ccco3)CC2)cc1` (configuration not stated), the inhibition was -2.06%. As for `O=C(CN1C(=O)NC2(CCOc3ccccc32)C1=O)Nc1cccc([N+](=O)[O-])c1` (configuration not stated), the inhibition is 13.9%. The value for `CC(=O)C12CC(C)=C(C)CC1CC1C3CCC4=CC(=O)CCC4(C)C3CCC12C` (configuration not stated) was -1.17%; that for `NS(=O)(=O)c1ccc(NC(=O)COC(=O)c2c3c(nc4ccccc24)/C(=C\c2ccc4c(c2)OCO4)CCC3)cc1` was -36%; that for `CC(OC(=O)c1ccc(S(=O)(=O)N2CCOCC2)cc1)c1ccccc1` (configuration not stated) was -21.1%. Regarding `Cn1c(CC(=O)Nc2ccccc2)nnc1SCC(=O)c1ccccc1`, the inhibition is -3.26%. The value for `Nc1ccccc1Sc1cc(Cl)nnc1Cl` was 1.19%. The value for `CC(=O)NCc1ccc(-c2csc(NC(=O)CCCc3nc4ccccc4c(=O)[nH]3)n2)cc1` was -5.1%; that for `COc1ccc(NC(=O)CSc2ncnc3[nH]ncc23)cc1` was 98.6% (active). Then `O=S(=O)(Nc1ccc2cn[nH]c2c1)c1ccccc1`, with -80.8%.

Regarding `Cc1nn(Cc2ccccc2)c(C)c1C(=O)NCCCN1CCCC1=O`, the inhibition is -2.84%. The value for `Cn1ccnc1SCC(=O)Nc1ccc2c(c1)OCCO2` was 47.8%. The value for `CCN(CC)CCCNC(=O)c1ccc2c(=O)n(Cc3ccc4c(c3)OCO4)c(=S)[nH]c2c1` was 95% (active); that for `Cc1ccc(S(=O)(=O)N2CCN(C(=O)CN3C(=O)NC(C)(c4ccc(Cl)cc4)C3=O)CC2)c(C)c1` (configuration not stated) was -8.79%. Then `COCCn1c(SCC(=O)Nc2ccc3c(c2)CCC3)nc2ccccc2c1=O`, with -0.883%. As for `Cc1ccc(C(=O)NC(=S)NCc2cccnc2)cc1`, the inhibition is 24.9%.

With `CC(C)(C)S(=O)(=O)c1ccccc1-c1noc(-c2ccccc2)c1C(N)=O`, the inhibition was -2.96%. Then `C[C@H]1CN([C@@H](C)CO)C(=O)Cc2cc(NC(=O)Cc3ccccc3)ccc2O[C@H]1CN(C)S(=O)(=O)c1cccs1`, with 2.5%. As to `CCOc1ccccc1NC(=O)CCc1nnc2ccc(NCc3ccco3)nn12`, the inhibition is 1.12%. For `O=C(NC1CCCCCC1)C1CCN(C(=O)c2ccc(Cl)cc2)CC1`, the inhibition was 0.152%.

For the compound `CC(=O)C1=C(O)C(=O)N(c2ccc(S(N)(=O)=O)cc2)C1c1ccccc1F` (configuration not stated), the inhibition was -0.498%. As to `O=C(O)Cc1ccc(NC(=O)Nc2cccc3ccccc23)cc1`, the inhibition was -53.7%. Take `Cc1nn(Cc2ccccc2)c(C)c1C(=O)N1CCN(CC(=O)Nc2ccccc2Cl)CC1`: the inhibition is -4.78%. Then `CCc1nnc(NS(=O)(=O)c2ccc(N=Cc3c(C)[nH]n(-c4ccc(C)cc4)c3=O)cc2)s1`, with 63.1%. For the compound `O=C(CSc1nc2ccccc2c(=O)n1CCCO)NC1CC1`, the inhibition is 0.869%. The value for `NC(=O)c1c(Nc2nc3c(F)cccc3s2)sc2c1CCCC2` was 87.1% (active); that for `Cc1oc2nc(SCC(=O)NCc3cccnc3)nc(N)c2c1C` was -4.94%; that for `COc1ccccc1/C=N/Nc1nc(C)c(C(C)=O)s1` was 3.01%.

Take `Cc1nn(C)cc1C(=O)NNC(=S)Nc1ccc(Cl)cc1`: the inhibition was 49.6%. Then `Oc1ccccc1N1CCN(C(=S)NCc2ccccc2)CC1`, with 96.4% (active). Then `O=C(CCl)NNc1nc(-c2ccccc2)c2cc(Cl)ccc2n1`, with 58.6%. Consider `CCc1noc(C)c1C(=O)NNC(=O)c1ccc(F)cc1`, for which the inhibition was 0.314%.

In the case of `CN(C)C(=O)c1ccc(NC(=O)COC(=O)c2cc3c(s2)CCCCC3)cc1`, the inhibition is -2.4%. The value for `COc1cccc(-c2nc(CS(=O)(=O)CC(=O)NCCc3ccc(OC)c(OC)c3)c(C)o2)c1` was 46.6%.
